± gives the standard deviation.
System: RAW-Dual (murine macrophage reporter line)
Test: IRF reporter (Lucia luciferase) activity fold change vs agonist alone; higher = enhanced IRF activity
Details: modulator concentration 10 µM; agonist: MPLA […]
Outline: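 In 384-well plates holding 50 000 RAW-Dual murine macrophage reporter cells per well, compound at 10 μM final was pre-incubated for 1 hour at 37 °C, after which a PRR agonist was added overnight. Supernatant SEAP read with QUANTI-Blue at 620 nm absorbance reported NF-κB, and Lucia luciferase read with QUANTI-Luc luminescence reported IRF. Fold change values come from dividing each reporter signal by the mean of agonist-only control wells on the same plate, averaged over replicate plates with propagated errors.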

| SMILES | IRF reporter |
| --- | --- |
| CC(=O)Nc1ccc(C(=O)NCC#CCN(C)C)cc1 | 1.3 ± 0.45 |
| CC(=O)Oc1ccc(C=Cc2cc(OC(C)=O)cc(OC(C)=O)c2)cc1 | 0.896 ± 0.093 |
| O=C(O)COc1cc(Cl)c(Cl)cc1Cl | 1.46 ± 0.26 |
| Cc1ccc(C)c2sc(N3CCN(C)CC3)nc12.Cl | 1.19 ± 0.22 |
| COc1ccccc1CC(=O)N1CCN(Cc2cnnn2-c2ccccc2F)CC1 | 1.11 ± 0.46 |
| Cc1cccc2sc(NC(=O)c3cccn(Cc4ccc(Br)cc4)c3=O)nc12 | 1.12 ± 0.085 |
| CCN(CC)CCOC(=O)C(O)(c1ccccc1)c1ccccc1.Cl | 1.44 ± 0.11 |
| O=C(NCCN1CCN(c2ccccc2)CC1)c1ccc(F)cc1 | 0.83 ± 0.084 |
| c1cc2c(cc1C1OCC3C(c4ccc5c(c4)OCO5)OCC13)OCO2 (stereo unspecified) | 1.24 ± 0.12 |
| CN1C2CCC1CC(OC(=O)C(CO)c1ccccc1)C2 (stereo unspecified) | 1.15 ± 0.16 |
| COc1cc2c(c(OC)c1OC)-c1ccc(O)c(=O)cc1C(NC(C)=O)CC2 (stereo unspecified) | 1.08 ± 0.19 |
| O=C1NC(=O)N(c2ccccc2F)C(=O)C1=Cc1ccc(OCc2ccc([N+](=O)[O-])cc2)c(Cl)c1 | 1.02 ± 0.065 |
| CCCCCC(=O)NC(Oc1ccc([N+](=O)[O-])cc1)C(Cl)(Cl)Cl (stereo unspecified) | 1.03 ± 0.069 |
| C=C1C[C@@H]2[C@H](CC[C@]3(C)C(=O)CC[C@@H]23)[C@@]2(C)C=CC(=O)C=C12 | 0.908 ± 0.16 |
| O=C1NC(=O)C(=Cc2cccn2-c2ccc(Br)cc2)C(=O)N1 | 0.844 ± 0.18 |
| CC(C)N(CCC(C(N)=O)(c1ccccc1)c1ccccn1)C(C)C (stereo unspecified) | 1.12 ± 0.13 |
| CCNCC.O=C(O)Cc1ccccc1Nc1c(Cl)cccc1Cl | 1.02 ± 0.11 |
| Cc1cc(N2CCNCC2)c2ccccc2n1 | 1.15 ± 0.16 |
| COc1ccc(CCNCc2ccc3ccccc3c2)cc1OC | 1.24 ± 0.14 |

| SMILES | IRF reporter |
| --- | --- |
| COc1ccc(CCNCc2cccc3ccccc23)cc1OC | 1.44 ± 0.14 |
| COc1cc2c(c(OC)c1OC)-c1ccc(OC)c(=O)cc1C(NC(C)=O)CC2 (stereo unspecified) | 2.02 ± 0.27 |
| CN1C(=O)NC(=O)C(=Cc2ccc([N+](=O)[O-])s2)C1=O | 0.914 ± 0.19 |
| CCOC(=O)c1ccccc1-c1ccc(C=C2C(=O)NC(=O)N(c3cccc(C)c3)C2=O)o1 | 1.09 ± 0.12 |
| CC[C@@H](C(N)=O)N1CCCC1=O | 0.863 ± 0.15 |
| CC(=O)OC1CN2CCC1CC2.Cl (stereo unspecified) | 0.862 ± 0.081 |
| COc1ccc(CCNCc2ccc(OC)c(OC)c2OC)cc1OC | 0.997 ± 0.11 |
| CC1=C(O)C(=O)C=C2C1=CC=C1C2(C)CCC2(C)C3CC(C)(C(=O)O)CCC3(C)CCC12C (stereo unspecified) | 0.071 ± 0.039 |
| CN1C2CCC1CC(OC(=O)[C@H](CO)c1ccccc1)C2 (stereo partly specified) | 0.858 ± 0.14 |
| COc1cc(OC)c(OC)cc1C=O | 0.99 ± 0.22 |
| C[C@@H]1CC[C@H]2[C@@H](C)C(=O)O[C@@H]3O[C@@]4(C)CC[C@@H]1[C@]32OO4 | 1.17 ± 0.099 |
| CC(=O)OC1CCC2(C)C(=CCC3C4CCC(=O)C4(C)CCC32)C1 (stereo unspecified) | 1.15 ± 0.13 |
| CC12CCC3C(CC=C4CC(O)CCC43C)C1CC(=Cc1cccc(F)c1)C2=O (stereo unspecified) | 1.31 ± 0.12 |
| COc1ccc(CNCCc2c[nH]c3ccccc23)c(OC)c1C | 2.88 ± 0.25 |
| O=[N+]([O-])Nc1ccc(Br)cn1 | 1.17 ± 0.095 |
| CN1C(=O)NC(=O)C(=Cc2ccc([N+](=O)[O-])o2)C1=O | 0.961 ± 0.061 |
| C1CCc2nnnn2CC1 [Prestw-162] | 1.03 ± 0.23 |
| CC(C)(C)NCC(O)c1cc(Cl)c(N)c(Cl)c1 (stereo unspecified) [Prestw-345] | 0.933 ± 0.09 |
| NNC(=O)c1ccccc1 | 0.931 ± 0.12 |

System: RAW-Dual (murine macrophage reporter line)
Test: viability score (confluency relative to resting cells, overnight) (fraction); higher = more viable, active = viable (0.7 or more)
Details: modulator concentration 10 µM
Outline: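 RAW-Dual macrophages in 384-well plates were incubated overnight with compound, final concentration 10 μM. Confluency images from IncuCyte were processed in IncuCyte software into two masks covering all imaged wells. The viability score is each well's confluency relative to resting cells, and a compound met the cutoff when both masks exceeded 70% of resting cells.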

| SMILES | viability score |
| --- | --- |
| CC(=O)Nc1ccc(C(=O)NCC#CCN(C)C)cc1 | 1 (active) |
| CC(=O)Oc1ccc(C=Cc2cc(OC(C)=O)cc(OC(C)=O)c2)cc1 | 1 (active) |
| O=C(O)COc1cc(Cl)c(Cl)cc1Cl | 1.04 (active) |
| Cc1ccc(C)c2sc(N3CCN(C)CC3)nc12.Cl | 0.976 (active) |
| COc1ccccc1CC(=O)N1CCN(Cc2cnnn2-c2ccccc2F)CC1 | 1.01 (active) |
| Cc1cccc2sc(NC(=O)c3cccn(Cc4ccc(Br)cc4)c3=O)nc12 | 1 (active) |
| CCN(CC)CCOC(=O)C(O)(c1ccccc1)c1ccccc1.Cl | 0.98 (active) |
| O=C(NCCN1CCN(c2ccccc2)CC1)c1ccc(F)cc1 | 1 (active) |
| c1cc2c(cc1C1OCC3C(c4ccc5c(c4)OCO5)OCC13)OCO2 (stereo unspecified) | 1 (active) |
| CN1C2CCC1CC(OC(=O)C(CO)c1ccccc1)C2 (stereo unspecified) | 0.986 (active) |
| COc1cc2c(c(OC)c1OC)-c1ccc(O)c(=O)cc1C(NC(C)=O)CC2 (stereo unspecified) | 0.754 (active) |
| O=C1NC(=O)N(c2ccccc2F)C(=O)C1=Cc1ccc(OCc2ccc([N+](=O)[O-])cc2)c(Cl)c1 | 1.01 (active) |
| CCCCCC(=O)NC(Oc1ccc([N+](=O)[O-])cc1)C(Cl)(Cl)Cl (stereo unspecified) | 1 (active) |
| C=C1C[C@@H]2[C@H](CC[C@]3(C)C(=O)CC[C@@H]23)[C@@]2(C)C=CC(=O)C=C12 | 0.987 (active) |
| O=C1NC(=O)C(=Cc2cccn2-c2ccc(Br)cc2)C(=O)N1 | 0.997 (active) |
| CC(C)N(CCC(C(N)=O)(c1ccccc1)c1ccccn1)C(C)C (stereo unspecified) | 0.998 (active) |
| CCNCC.O=C(O)Cc1ccccc1Nc1c(Cl)cccc1Cl | 0.993 (active) |
| Cc1cc(N2CCNCC2)c2ccccc2n1 | 0.994 (active) |
| COc1ccc(CCNCc2ccc3ccccc3c2)cc1OC | 0.984 (active) |

| SMILES | viability score |
| --- | --- |
| COc1ccc(CCNCc2cccc3ccccc23)cc1OC | 0.947 (active) |
| COc1cc2c(c(OC)c1OC)-c1ccc(OC)c(=O)cc1C(NC(C)=O)CC2 (stereo unspecified) | 0.673 (inactive) |
| CN1C(=O)NC(=O)C(=Cc2ccc([N+](=O)[O-])s2)C1=O | 1 (active) |
| CCOC(=O)c1ccccc1-c1ccc(C=C2C(=O)NC(=O)N(c3cccc(C)c3)C2=O)o1 | 0.995 (active) |
| CC[C@@H](C(N)=O)N1CCCC1=O | 1 (active) |
| CC(=O)OC1CN2CCC1CC2.Cl (stereo unspecified) | 1 (active) |
| COc1ccc(CCNCc2ccc(OC)c(OC)c2OC)cc1OC | 0.998 (active) |
| CC1=C(O)C(=O)C=C2C1=CC=C1C2(C)CCC2(C)C3CC(C)(C(=O)O)CCC3(C)CCC12C (stereo unspecified) | 0.381 (inactive) |
| CN1C2CCC1CC(OC(=O)[C@H](CO)c1ccccc1)C2 (stereo partly specified) | 0.997 (active) |
| COc1cc(OC)c(OC)cc1C=O | 0.992 (active) |
| C[C@@H]1CC[C@H]2[C@@H](C)C(=O)O[C@@H]3O[C@@]4(C)CC[C@@H]1[C@]32OO4 | 0.985 (active) |
| CC(=O)OC1CCC2(C)C(=CCC3C4CCC(=O)C4(C)CCC32)C1 (stereo unspecified) | 1 (active) |
| CC12CCC3C(CC=C4CC(O)CCC43C)C1CC(=Cc1cccc(F)c1)C2=O (stereo unspecified) | 0.933 (active) |
| COc1ccc(CNCCc2c[nH]c3ccccc23)c(OC)c1C | 0.178 (inactive) |
| O=[N+]([O-])Nc1ccc(Br)cn1 | 0.997 (active) |
| CN1C(=O)NC(=O)C(=Cc2ccc([N+](=O)[O-])o2)C1=O | 1.02 (active) |
| C1CCc2nnnn2CC1 [Prestw-162] | 1.01 (active) |
| CC(C)(C)NCC(O)c1cc(Cl)c(N)c(Cl)c1 (stereo unspecified) [Prestw-345] | 0.988 (active) |
| NNC(=O)c1ccccc1 | 1 (active) |

From the supplement of paper PMC10646978
